From PubChem
Compounds with a hit are over-represented: about 5.3% of the library has one in this group of screens.
ALOX12 inhib: inhibitors of human 12-lipoxygenase (ALOX12) | 150,000 tested, 0.12% active | Potency, µM (doses to about 57.1 µM), without a hit: top-dose activity change, negative = inhibition, usual class: inhibitors | P18054 | purified 12-hLO, xylenol orange hydroperoxide absorbance; also: potency is read from the fitted curve at half-maximal effect; nearly all actives have a fitted effect of over 55% in size
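Xylenol orange chromogenic assay: hydroperoxide from 12hLO oxidises Fe(II), giving red-shifted Fe(III)-XO absorbance. Conditions: 150 nM enzyme, 40 uM arachidonic acid, 25 mM Hepes pH 7.0, 0.01% Triton X-100, 30 min, room temperature.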
IMPase cell inh: IMPase inhibition in cells; P97697; CHO-M1 cells, IP1 accumulation, HTRF TR-FRET ratio; inhibition (IP1 accumulation), % at 46.1 µM; 120,000 tested, under 10 active; AID 901; active = well fitted curve in the direction sought with a large enough effect in the signal ratio, not every such curve was filed as active; inconclusive = small, poorly fitted or top-dose-only effect, or a change in a side signal; inactive = no such curve, though single readings can be large or run the other way; the % refers to the signal ratio;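 also: cells stimulated with carbachol in lithium chloride buffer; plate controls were DMSO basal wells for no effect and reference inhibitor wells for full effect; higher means more IMPase inhibition seen as more IP1 and lower FRET ratio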
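CHO-M1 cells (CHO stably expressing M1 receptor), compound up to 46 uM final, stimulated with carbachol (50 uM as added) in buffer with 50mM LiCl, pH 7.4, 30 min at 37C. Cytosolic IP1 read by TR-FRET; AC50 from Hill fits.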
IMPase Li inh: cell-permeable IMPase inhibitors with lithium potentiation | CHO-M1 cells, IP1 TR-FRET (IP-One), carbachol + lithium | Potency, µM (doses to about 59.4 µM), without a hit: at the top dose activity, negative = IMPase inhibition, actives largely listed as inhibitors | 210,000 tested, 0.35% active | AID 1457;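 also: IP1 builds up when IMPase is blocked and the TR-FRET signal falls; potency is read from the fitted curve at half-maximal effect; plate controls were basal vehicle for no effect and high inhibitor control for full effect; nearly all actives have a fitted effect of over 50% in size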
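Lithium-sensitised IP1 accumulation assay; M1-expressing CHO cells treated 30 min at 37C with compound. Competitive antibody detection by time-resolved FRET followed a 10 min room-temperature lysis step.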
PNC inhibitor: perinucleolar compartment assembly inhibition. PC3M PTB-GFP, PNC prevalence imaging, 16 h; stronger effect = lower value. activity change (PNC), negative = inhibition, % at 10 µM. 140,000 tested, 3.1% active. AID 2417;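 active = readout at or below -70, meaning at least 70% loss of cells showing the perinucleolar compartment, a nuclear body marking cancer cells; inconclusive = readout between -30 and a set limit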;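 also: plate controls were DMSO wells for no effect and camptothecin positive control wells for full effect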
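Read-out is percentage of cells bearing a perinucleolar compartment, from automated 20x imaging of fixed, Hoechst-stained PC3M PTB-GFP cells. Cells were seeded 4 h, then exposed 16 h to compound (23 nl of library stock) in duplicate plates.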
HPGD inh: blocks human HPGD enzyme activity; P15428; purified HPGD, NADH fluorescence kinetic, PGE2 substrate; Potency, µM, without a hit: at the top dose activity change, negative = inhibition, usual class: inhibitors; 150,000 tested, 4.3% active; AID 894; active = well fitted inhibition curve with a large enough effect, not every such curve was filed as active; inconclusive = small, poorly fitted or top-dose-only effect, or another doubt; inactive = no such curve, though single readings can be large or run the other way; also: potency is read from the fitted curve at half-maximal effect
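NADH formation kinetics: reaction with 30 uM PGE2 and 1 mM NAD+ (final), 20 nM enzyme, Tris-HCl pH 8 with Tween 20, after 15 min compound preincubation at room temperature. Fluorescence change, last versus first of five reads.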
15-hLO-2 inh: 15-hLO-2 (ALOX15B) enzyme inhibition. purified 15hLO-2, xylenol orange hydroperoxide absorbance. Potency, µM (titrated, usually from 57.1 µM), inactives show top-dose activity change, negative = inhibition, most hits filed as inhibitors. 110,000 tested, 0.56% active. AID 881; also: potency is read from the fitted curve at half-maximal effect; nearly all actives have a fitted effect of over 60% in size
Target sequence (O15296 whole entry, looked up): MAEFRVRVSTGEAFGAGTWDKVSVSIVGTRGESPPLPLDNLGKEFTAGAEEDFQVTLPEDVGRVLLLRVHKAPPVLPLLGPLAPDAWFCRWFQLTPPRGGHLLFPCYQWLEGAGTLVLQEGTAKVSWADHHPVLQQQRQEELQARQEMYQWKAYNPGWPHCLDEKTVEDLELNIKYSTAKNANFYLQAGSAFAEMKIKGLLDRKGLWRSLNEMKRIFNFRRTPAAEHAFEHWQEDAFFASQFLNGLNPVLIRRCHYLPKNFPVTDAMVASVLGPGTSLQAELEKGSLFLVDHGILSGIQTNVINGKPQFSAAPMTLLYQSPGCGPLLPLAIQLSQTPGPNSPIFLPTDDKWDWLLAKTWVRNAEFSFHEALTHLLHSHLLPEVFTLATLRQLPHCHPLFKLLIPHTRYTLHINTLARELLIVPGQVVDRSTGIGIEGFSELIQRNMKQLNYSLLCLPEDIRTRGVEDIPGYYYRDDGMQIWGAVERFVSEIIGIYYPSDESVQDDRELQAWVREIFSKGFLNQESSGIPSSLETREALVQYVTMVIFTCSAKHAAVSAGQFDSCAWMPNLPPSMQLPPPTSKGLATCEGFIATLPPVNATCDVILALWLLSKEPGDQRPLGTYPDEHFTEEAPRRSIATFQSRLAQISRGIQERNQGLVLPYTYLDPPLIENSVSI
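Read-out: hydroperoxide product oxidises ferrous iron, measured as xylenol orange complex via the 573-to-405 nm absorbance ratio after 30 min. Reaction: 50 nM enzyme, 15 min compound preincubation, 45 uM arachidonic acid, 90 min RT, Hepes pH 7.5 with Triton X-100.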
* = called active by the depositor; ? = inconclusive; nt = no result shown; ! = not confirmed by another sample; [ ] = remark or other dose. Unless noted, calls follow the shape of the dose curve; as a rule, active = well fitted curve in the direction sought with a large enough effect; inconclusive = small, poorly fitted or top-dose-only effect, or another doubt; inactive = no such curve, though single readings can be large; an effect the other way counts as inactive or inconclusive. Unless noted, % is scaled to controls: 0 for no effect and ±100 for the full control effect.

SMILES | ALOX12 inhib | IMPase cell inh | IMPase Li inh | PNC inhibitor | HPGD inh | 15-hLO-2 inh
O=C1OC2(c3cc(Br)c(O)c(Br)c3Oc3c2cc(Br)c(O)c3Br)c2c(Cl)c(Cl)c(Cl)c(Cl)c21 | -16% | nt | ? | nt | 13µM* | ?
COc1cc(OC)c(C2CC(=O)N3CN(c4ccc(C)cc4)CSC3=C2C#N)cc1OC (configuration not stated) | ? | 4 | -3%[38.3 µM] | 6 | 7.1µM* | ?
Cn1cccc1CC(=O)NNC(=S)NC(=O)c1ccccc1Br | nt | nt | 1% | nt | nt | nt
O=C(NCN1C(=O)C2C3C=CC(C3)C2C1=O)Nc1nccs1 (configuration not stated) | 1% | -4 | 0% | -100* | -5% | nt
O=C(O)c1cc(-c2cccnc2)nc2ccc(Br)cc12 | nt | nt | 2.8µM* | nt | nt | nt
O=C(O)CP(=O)(O)O | 0% | -1 | 9% | 20 | 32µM*! | -3%[11.4 µM]
C/C(=C\CNc1ncnc2c1ncn2[C@@H]1O[C@H](CO)[C@@H](O)[C@H]1O)CO | -2%[0.00818 µM] | nt | -3% | nt | -13% | -6%[0.0915 µM]
Clc1ccc(OCc2nc(-c3ccncc3)no2)c(Cl)c1 | -11% | 4 | 4%[38.3 µM] | 38 | 13µM* | 21%
O=C1Nc2ccccc2Oc2cc([N+](=O)[O-])cc(Oc3ccccc3)c21 | -5% | nt | 7% | 14 | -11% | nt
Cc1nn(C(=O)c2ccc(Br)cc2)c(C)c1Sc1ccccc1 | nt | 3 | nt | nt | nt | nt
Cc1cc(C)cc(NC(=S)NCCN(C2CCCCC2)C2CCCC2)c1 | nt | nt | 19% | nt | nt | nt
COCCNC(=O)CN(c1ccc(C)cc1)S(=O)(=O)c1ccccc1 | -2% | -3 | 3%[38.3 µM] | 39 | -5% | -1%
COc1ccc(C2NC(c3ccc(OC)cc3)C(c3ccccc3)C(=O)C2c2ccccc2)cc1 (configuration not stated) | 0% | nt | 6% | 34 | -17% | nt
CCOc1ncccc1C(=O)Nc1cccc(Cl)c1Cl | nt | nt | -3% | nt | nt | nt
O=[N+]([O-])c1ccccc1OCCOCCOc1cccc2cccnc12 | -6% | nt | -5% | -86* | -8% | nt
CC(C)CC(=O)c1c[nH]c(C(=O)N2CCN(Cc3ccccc3)CC2)c1 | nt | nt | 9% | nt | nt | nt
CCOC(=O)c1c(-c2ccc(C)o2)csc1NC(=S)NC(=O)N(C)C | ? | -7 | 7%[38.3 µM] | 86 | -16% | 25µM*
Cc1ccc(OCCNc2cc(N3CCN(CCO)CC3)ccc2[N+](=O)[O-])cc1C | -6% | nt | 17% | 57 | 35µM* | nt
Cc1c(C(=O)Nc2ccc(Cl)cc2)c2ccccn2c1CCc1ccncc1 | -24% | -3 | -6% | -85* | ? | nt
CCCCOc1ccc(C(=O)N2CCC(C)CC2)cc1 | -4% | -14 | 21%[38.3 µM] | 17 | 1µM* | 0%
CCCCc1ccc(C2C(C#N)=C(N)SC(N)=C2C#N)s1 | ? | ? | -22%[38.3 µM] | 42 | 14µM* | 13µM*
COC1C=CO[C@@]2(C)Oc3c(C)c(O)c4c(O)c(c5c(nc6cc(C)ccn65)c4c3C2=O)NC(=O)/C(C)=C\C=CC(C)C(O)[C@@H](C)C(O)C(C)[C@@H](OC(C)=O)C1C (some centres not stated) | -4% | nt | 19% | nt | -13% | -19%
Cc1cccc(OCC(=O)N(C)CCc2ccccn2)c1 | -1% | -5 | 11%[38.3 µM] | -26 | 1% | -27%
COc1cc(NC(=O)C2CC2)c(OC)cc1NC(=O)CCC(=O)NC1CCN(Cc2ccccc2)CC1 | nt | nt | 4% | nt | nt | nt
COc1ccc(C2C(C(=O)c3ccco3)=C(O)C(=O)N2CC2CCCO2)cc1 (configuration not stated) | nt | nt | 11% | nt | nt | nt
N#Cc1cc(Oc2cccc3cccnc23)c(-n2nnc3ccccc32)cc1C#N | 10µM* | 11 | nt | -24 | nt | ?
CCOC(=O)Cc1nnc(Nc2cc(C)ccc2C)c2ccccc12 | nt | nt | 3% | nt | nt | nt
O=C(O)Cc1sc(-c2ccccc2Cl)nc1-c1ccccc1 | nt | nt | 5µM* | nt | nt | nt
CC1(C)Cc2c(sc3nn[nH]c(=O)c23)CO1 | 3% | -7 | 0%[38.3 µM] | -85* | ? | -15%
Cc1ccc(C(=O)N2CCOCC2)c(F)c1F | nt | nt | 1% | nt | nt | nt
